S1P1 agonist – S1P1 (human) receptor agonism | S1P1 agonist cell-based reporter assay | 16,000 tested, 1.5% active | activation, % at 4.5 µM; in the data active = activation above about 80%
Target sequence (P21453 whole entry, looked up): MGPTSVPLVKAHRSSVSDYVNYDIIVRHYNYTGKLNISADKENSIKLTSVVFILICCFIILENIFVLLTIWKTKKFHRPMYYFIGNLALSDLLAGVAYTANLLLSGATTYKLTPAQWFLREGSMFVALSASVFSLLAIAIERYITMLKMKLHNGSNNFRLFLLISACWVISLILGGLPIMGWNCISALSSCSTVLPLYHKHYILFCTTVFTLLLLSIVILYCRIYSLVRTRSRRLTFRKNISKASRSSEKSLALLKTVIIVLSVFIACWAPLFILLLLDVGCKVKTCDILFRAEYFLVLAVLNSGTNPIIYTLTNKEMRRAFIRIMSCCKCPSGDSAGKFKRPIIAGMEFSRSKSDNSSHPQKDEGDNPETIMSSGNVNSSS
PME-1 Maybr inh – Maybridge compound blocking human PME-1; Q9Y570; recombinant PME-1, FP-Rh probe fluorescence polarization; inhibition, % at 9 µM; 16,000 tested, 0.5% active; in the data active = inhibition above about 30%
rat GALR2 agon – GALR2 (rat) receptor agonism | 16,000 tested, 0.5% active | activation, % at 10 µM | cell-based GALR2 agonist screen; in the data active = activation above about 15%
Numbers without * were called inactive. Rows were chosen to be rich in hits. Some 2.7% of all compounds tested hit in one or more screens of this group.

SMILES | S1P1 agonist | PME-1 Maybr inh | rat GALR2 agon
N/C(=N\OC(=O)c1cccc(C(F)(F)F)c1)C1CSCCS1 (stereo not given) | -1 | 1 | -3
COc1ccc(OC)c(NC(=O)C(=O)NC2CC(C)CC(C)(C)C2)c1 (stereo not given) | 19 | -3 | -9
Cc1nc([N+](=O)[O-])cn1Cc1ccc(F)cc1 | 1 | -1 | -5
Cc1ccc(S(=O)(=O)NC(=O)Nc2ccc(N(C)C)cc2)cc1 | -25 | 41* | -1
O=C(OC1CCSC1)c1cc(C(F)(F)F)cc(C(F)(F)F)c1 (stereo not given) | 120* | -3 | -9
COc1cc([N+](=O)[O-])c(OC)cc1SCC(=O)NNC(=O)c1cc(OC)c(OC)c(OC)c1 | -5 | 6 | -3
Cc1cc(=O)n2[nH]c(C(C)(C)C)cc2n1 | -11 | 2 | -6
O=c1cc(O)c2c(n1-c1ccccc1)CCCC2 | 2 | -7 | -6
COC(=O)c1sc2ccccc2c1Cl | 107* | -4 | -3
O=S(=O)(Nc1cc(C(F)(F)F)ccc1F)c1cc(C(F)(F)F)ccc1Cl | 85* | 3 | -3
c1ccc(COc2ccc(CCC3OCCO3)cc2)cc1 | 31 | -2 | 15*
O=C(NCC(O)COCc1ccccc1)c1ccccc1 (stereo not given) | 4 | 4 | 29*
Nc1ncnc(SCc2nc(-c3ccc(OC(F)(F)F)cc3)no2)n1 | 4 | -4 | -7
O=C(O)c1ccccc1C(=O)Nc1ccc(F)cc1 | 6 | 4 | 1
CC(=O)OC[C@H]1O[C@@H](Oc2ccccc2)[C@H](OC(C)=O)[C@@H](OC(C)=O)[C@@H]1OC(C)=O | 15 | 9 | -9
CC(C)(C)NC(=O)Nc1ccccc1SCCC#N | -7 | 5 | -3
COc1c(Cl)cc(Cl)c(OC)c1C(=O)O | -4 | -5 | -8
Cn1c(CSc2ccnc3cc(Cl)ccc23)nnc1SCC(=O)c1ccc(F)cc1 | 12 | -5 | -5
CCOC(=O)c1cnn(C(=O)c2cnn(-c3ccc([N+](=O)[O-])cc3)c2C(F)(F)F)c1C(F)(F)F | 52 | -3 | -3
Cc1c(C(=O)NNc2cc(C(F)(F)F)ccc2Cl)n(C)oc1=O | 19 | -2 | -5
S=C(SCc1ncon1)N1CCCC1 | 83* | -7 | -10
Cc1nnsc1C(=O)Nc1ccc(-n2nc(C(F)(F)F)cc2C(F)(F)F)cc1 | 99* | -6 | -11
c1ccc(-c2nsc(-n3ccc(-c4cccs4)n3)n2)cc1 | 3 | -4 | 20*
N#C/C(=C\c1ccc(C#Cc2ccccc2)s1)C(=O)c1ccco1 | 13 | -30 | 16*
COC(=O)CNC(=O)c1ccccc1 | 1 | 4 | -5
SMILES | S1P1 agonist | PME-1 Maybr inh | rat GALR2 agon
COc1cc(C(=O)Oc2ccc(Cl)cc2Cl)cc(OC)c1OC | -11 | 0 | -4
O=C(O)CSCC(=O)Nc1cccc2c1CCCC2 | 0 | -2 | 24*
COC(=O)c1cc(NC(=O)c2c(Cl)cccc2Cl)ccc1N1CCOCC1 | -11 | 0 | -7
Cn1nc(-c2ccccc2)c(O)c(N=Nc2ccccc2)c1=O | 4 | 5 | -5
Cc1cc(NC(=O)C(Cl)Cl)n(-c2ccccc2)n1 | -12 | -1 | -3
CCSC(SCC)[C@@H](O)[C@H](O)[C@H](O)[C@@H](O)CO | 7 | -2 | -4
COCCCN=C1NC(=O)C(CC(=O)Nc2cc(Cl)ccc2Cl)S1 (stereo not given) | -5 | -1 | -4
N#C/C(=C\c1cc(C#Cc2ccccc2)cs1)C(=O)c1ccco1 | -6 | 7 | 5
Cc1ccc(S(=O)(=O)C2CS(=O)(=O)c3ccccc32)cc1 (stereo not given) | 1 | -3 | -9
CCOc1ccccc1/C=N/NC(=O)N/N=C/c1ccccc1OCC | -28 | -12 | -7
FC(F)(F)c1ccc(SCc2ccccc2)nc1 | 14 | 4 | -9
N#CC(CO)Cc1cc([N+](=O)[O-])ccc1N1CCOCC1 (stereo not given) | 3 | 3 | -8
Cc1cc(S(=O)(=O)Cc2ccc(NC(=O)C(Cl)(Cl)Cl)cc2)c(C)cc1Cl | 5 | -2 | 16*
COc1cc(C(=O)Oc2c(Cl)cc(Cl)cc2/C=N/NC(N)=S)cc(OC)c1OC | -12 | 34* | -8
Cc1cc(NS(=O)(=O)c2ccc(C(F)(F)F)cc2Cl)no1 | -15 | -3 | -1
CNC(=S)NNC(=O)Cn1nc(C)c(Br)c1C | 3 | 0 | -10
NC(=O)C1CCN(Cn2cnc3ccccc32)CC1 | -2 | 5 | -5
N#CC(CO)Cc1cc([N+](=O)[O-])ccc1N1CCCCC1 (stereo not given) | 95* | 2 | -7
Oc1c(Cl)cc(Cl)cc1/C=N/NC(=S)NC1CC2CCC1C2 (stereo not given) | -71 | 8 | 51*
CC1CCCN(c2ccc([N+](=O)[O-])cc2)C1 (stereo not given) | 8 | 5 | -4
COc1cc(N2CCCC2)c([N+](=O)[O-])cc1[N+](=O)[O-] | 6 | 3 | -5
O=C(c1nc(-c2ccccc2)n(-c2ccccc2)n1)N1CCCCC1 | 0 | 2 | -4
COc1ccc(/C=C/c2nc3ccccc3s2)cc1OC | 85* | 4 | -3
CCCS(=O)(=O)/C(C#N)=C/c1ccc(-c2ccc(OC)cc2)s1 | -6 | 1 | -5
COc1ccc(S(=O)(=O)Nc2cc(C)c(C)cc2[N+](=O)[O-])c(OC)c1 | 15 | 33* | -6
SMILES | S1P1 agonist | PME-1 Maybr inh | rat GALR2 agon
Cc1ccc(OS(=O)(=O)c2c(Cl)sc(Cl)c2Br)c([N+](=O)[O-])n1 | 23 | 40* | -6
N#C/C(=C\c1ccc[nH]1)C(=O)Nc1ccc(F)c(F)c1F | -14 | 5 | -12
N/C(CN1CCSCC1)=N\OC(=O)c1cccs1 | 1 | -4 | -3
Cc1noc(/C=C/c2ccco2)c1[N+](=O)[O-] | 5 | 5 | -6
O=C1c2cccc3c(Sc4ccccc4)ccc(c23)C(=O)N1NCCO | 2 | 11 | -1
N#CCC(=O)NNC(=O)/C=C/C(=O)O | -1 | 6 | -3
Cc1cccc(C)c1NC(=S)NCCCC(=O)O | -2 | -4 | -8
CC(=O)n1nc(C)c(Sc2nnnn2-c2ccccc2)c1C | 25 | 10 | -5
Cc1cccc(C)c1-n1[nH]nnc1=S | -1 | 5 | -6
Cc1cc(Nc2cccc3c2OCO3)c2ccccc2n1 | 3 | 1 | -5
S=C(SCc1ncon1)N1CCOCC1 | 6 | -8 | -8
O=C(O)C1CCc2ccccc2O1 (stereo not given) | -3 | 3 | -6
O=C(Nc1c(F)cc(F)cc1Br)c1ccccc1F | 8 | 3 | -4
Cc1c(-c2nc(-c3ccc(C(C)(C)C)cc3)no2)n(C)oc1=O | 95* | 7 | -3
Cc1ccc(OC(=O)c2sc3ccccc3c2Cl)c([N+](=O)[O-])n1 | 1 | 4 | -7
CCCc1cnc(Oc2ncnc3cc(Cl)ccc23)nc1 | -12 | 4 | -4
O=C1c2ccccc2C(=O)c2c(O)ccc(O)c21 | -13 | 40* | -8
Nc1cc(S(=O)(=O)O)c(N)c2c1C(=O)c1ccccc1C2=O | -13 | 99* | -8
Cc1ccc(S(=O)(=O)NC(=O)Nc2ccc3c(c2)C(=O)OC3)cc1 | -1 | 1 | -6
Cn1ccc(-c2cccc([N+](=O)[O-])c2)n1 | 4 | 2 | -5
O=C(c1cccs1)N1CCN(C(=O)C2CCCCC2)CC1 | -6 | 4 | -3
Cc1[nH]n(C)c(=O)c1N=Nc1ccc(C(C)C)cc1 | 102* | -8 | -7
COc1ccc(-c2nc(C(C)=O)cs2)cc1[N+](=O)[O-] | 13 | 1 | -5
COC(=O)/C(=C\N(C)C)S(=O)(=O)c1cc(C)c(Cl)cc1C | -7 | 12 | -6
c1cncc(-c2n[nH]c(-c3ccncc3)n2)c1 | 2 | -6 | -4

Screening results deposited in PubChem BioAssay by The Scripps Research Institute Molecular Screening Center.
